In test [1] the target is Cytochrome P450 2D6 (Homo sapiens) (UniProt P10635). The experiment in a line: Cytochrome P450 family 2 subfamily D member 6 (CYP2D6) small molecule antagonists: luciferase biochemical (cell-free) qHTS assay (AID 1645840; active means well fitted curve in the direction sought with a large enough effect in the repeat runs; an effect the other way counts as inactive or inconclusive; further: nearly all actives have a fitted effect of over 55% in size; further: potency means the concentration at half of the fitted maximal effect; on activity change, negative = inhibition: on the % scale 0 is the no-effect control and ±100 the full control effect). The gist of the method:
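P450-Glo CYP2D6 system: proluciferin substrate converted by enzyme to luciferin, read by luminescence proportional to activity. Enzyme-substrate mix with compound 10 min at room temperature, then NADPH regeneration 1 h before detection reagent.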

Test [2] is described as follows: Primary redox qHTS assay for identification of artifact compounds. (AID 1845223).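 Further: 0% = DMSO and 100% = reference compound.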 In a few lines: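 Redox-cycling detection via DTT (250 uM final) oxidation coupled to Amplex Red (25 uM)/HRP (250 mU/mL) in HBSS. 15 min preincubation plus 30 min after DTT, room temperature. Ex/Em 525/598 nm; 4-parameter Hill fit against DMSO and 10 uM DA3003.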
Background: In qHTS, concentration-response curves come from the screen itself.

Test [3] relates to HaCat. Put plainly: Cytotoxic Profiling of Annotated Libraries Using Quantitative High-Throughput Screening (AID 1296008). Further: nearly all actives have a fitted effect of over 60% in size. Further: potency means the concentration at half of the fitted maximal effect. On max response: on the % scale 0 is the no-effect control and ±100 the full control effect. The following applies: Five cell lines viability, CellTiter-Glo ATP luminescence, 48-72 h; max response: stronger effect = lower value. The gist of the method:
(§1)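 Compounds were pin-transferred onto cells and incubated 48 or 72 hr at 37 degree Celsius, 95% humidity. CellTiter-Glo was added, plates sat 10 min at room temperature, then ATP-coupled luminescence was imaged as the viability read-out.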
(Cellular ATP, detected with luciferase, serves as a proxy for viable cell number.)

For the next test, the system named is KB-3-1. The description is as above. The following applies: Five cell lines viability, CellTiter-Glo ATP luminescence, 48-72 h; max response: stronger effect = lower value. In a few lines:
as §1

For the next test, the system named is SKOV3. Put plainly: Primary qHTS to identify gynecologic anti-cancer compounds using libraries of approved drugs and bioactive compounds (AID 1345084). Further: nearly all actives have a fitted effect of over 55% in size. Further: potency means the concentration at half of the fitted maximal effect. The following applies: Gynecologic cancer cell panel viability, ATPlite luminescence, 48 h; series mostly up to 57.5 µM. The gist of the method:
(§2)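 Five-concentration response, 48 h; readout is ATP-driven luciferase luminescence.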

Test [4] deals with Cytochrome P450 2C9 (Homo sapiens) (UniProt P11712). The experiment in a line: Cytochrome P450 family 2 subfamily C member 9 (CYP2C9) small molecule antagonists: luciferase biochemical (cell-free) qHTS assay (AID 1645842; active means well fitted curve in the direction sought with a large enough effect in the repeat runs; an effect the other way counts as inactive or inconclusive; further: on the % scale 0 is the no-effect control and ±100 the full control effect; nearly all actives have a fitted effect of over 55% in size). The gist of the method:
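P450-Glo CYP2C9 system: proluciferin substrate with enzyme in mix containing 0.4% BSA, 10 min at room temperature, then NADPH regeneration solution added and incubated 1 h at 37C. Detection reagent stopped reaction; luminescence read after 20 min as RLU.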

The test system of another test is CRL-7250. The experiment in a line: qHTS assay to identify novel small-molecules to repurpose for Merkel cell carcinoma treatment (AID 1296009). Further: nearly all actives have a fitted effect of over 60% in size. The following applies: MCC and control cell lines, CellTiter-Glo viability, 72 h; series mostly up to 92 µM. In a few lines:
(§3)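 Viability readout: ATP luminescence (CellTiter-Glo) after 72 hr drug exposure at 37 degree celsius. Dose-response format was 8 points for NPC and 11 points for MIPE; data normalized to in-plate controls.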

For another test, the system named is HeLa. The experiment in a line: Primary qHTS to identify gynecologic anti-cancer compounds using libraries of approved drugs and bioactive compounds (AID 1345084). Further: nearly all actives have a fitted effect of over 55% in size. Further: potency means the concentration at half of the fitted maximal effect. The following applies: Gynecologic cancer cell panel viability, ATPlite luminescence, 48 h; series mostly up to 57.5 µM. In a few lines:
as §2

Test [5] can be described thus: P-glycoprotein substrates identified in KB-8-5-11 adenocarcinoma cell line, qHTS therapeutic library screen (AID 1346987). Further: nearly all actives have a fitted effect of over 65% in size. Further: potency means the concentration at half of the fitted maximal effect. In a few lines:
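Luminescence from CellTiter-Glo, read 5 min after addition, quantified survival of KB-8-5-11 (P-gp-overexpressing) cells exposed to compounds for 72 h. AC50 was derived from concentration-response curves.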

Test [6] in a line: Primary qHTS for inhibitors of nuclear receptor binding SET domain protein 2 (NSD2) in an isogenic RCH-ACV NSD2 p.E1099K mutant (9B) (AID 1645876). Further: nearly all actives have a fitted effect of over 70% in size. Further: potency means the concentration at half of the fitted maximal effect.
The subject of test [7] is HACAT. Put plainly: qHTS assay to identify novel small-molecules to repurpose for Merkel cell carcinoma treatment (AID 1296009). Further: nearly all actives have a fitted effect of over 60% in size. The settings on record: MCC and control cell lines, CellTiter-Glo viability, 72 h; at 44.8 µM (top of the series) unless noted. In a few lines: as §3
A short description of test [8]: Primary qHTS for inhibitors of nuclear receptor binding SET domain protein 2 (NSD2) in an RCH-ACV wild type WT cells (2C) (AID 1645877). Further: nearly all actives have a fitted effect of over 70% in size. Further: potency means the concentration at half of the fitted maximal effect.
A short description of test [9]: P-glycoprotein substrates identified in KB-3-1 adenocarcinoma cell line, qHTS therapeutic library screen (AID 1346986). Further: nearly all actives have a fitted effect of over 60% in size. In a few lines:
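72 h cell-killing screen, 500 cells/well, CellTiter-Glo luminescence. Paired lines KB-3-1/KB-8-5-11; P-gp dependence checked by tariquidar co-treatment and HEK-293 MDR-19 versus empty-vector cells.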

Test [10] concerns the target Catechol O-methyltransferase (Homo sapiens) (UniProt P21964). Put plainly: Confirmatory Screen for Target Class Profiling of Small Molecule Inhibitors of Methyltransferases (AID 1745852). On activity change, negative = inhibition: on the % scale 0 is the no-effect control and ±100 the full control effect. The following applies: MTase-Glo luminescence, SAH detection, recombinant enzyme; measured here: COMT max response; stronger effect = lower value.
Test [11] has as its target Guanidinoacetate N-methyltransferase (Homo sapiens) (UniProt Q14353). The test is described as above. The settings on record: activity change, negative = inhibition: at 57.3 µM (top of the series) unless noted.
Test [12] has as its target Nicotinamide N-methyltransferase (Homo sapiens) (UniProt P40261). The description is as above. The settings on record: MTase-Glo luminescence, SAH detection, recombinant enzyme; measured here: NNMT max response; stronger effect = lower value.
Test [13] has as its target Phenylethanolamine N-methyltransferase (Homo sapiens) (UniProt P11086). The description is as above. The settings on record: MTase-Glo luminescence, SAH detection, recombinant enzyme; measured here: PNMT max response; stronger effect = lower value.

Results filed as inconclusive are left out. The source made the active and inactive calls. Unless noted, the call rests on the fitted dose curve; in most records, active means well fitted curve in the direction sought with a large enough effect; inconclusive means small, poorly fitted or top-dose-only effect, or another doubt; inactive means no such curve, though single readings can be large; an effect the other way counts as inactive or inconclusive. *1 amine or outer side, *2 acyl side, *3 side chain or, on linkers, in order; H or OH if unused. Where a SMILES comes first, the peptide text is derived from it. [ ]: non-standard residue; d: D form. X5 = CC(CC(O[*:1])C(=O)[*:2])C(=O)O; NMeV = CN[CH](C(=O)O)C(C)C; NMeA = CN[CH](C)C(=O)O; βAla = NCCC(=O)O

Here are results for ten compounds from PubChem BioAssay (NCATS).

Chain of Cytochrome P450 2D6 (Homo sapiens) (P10635 whole entry, looked up): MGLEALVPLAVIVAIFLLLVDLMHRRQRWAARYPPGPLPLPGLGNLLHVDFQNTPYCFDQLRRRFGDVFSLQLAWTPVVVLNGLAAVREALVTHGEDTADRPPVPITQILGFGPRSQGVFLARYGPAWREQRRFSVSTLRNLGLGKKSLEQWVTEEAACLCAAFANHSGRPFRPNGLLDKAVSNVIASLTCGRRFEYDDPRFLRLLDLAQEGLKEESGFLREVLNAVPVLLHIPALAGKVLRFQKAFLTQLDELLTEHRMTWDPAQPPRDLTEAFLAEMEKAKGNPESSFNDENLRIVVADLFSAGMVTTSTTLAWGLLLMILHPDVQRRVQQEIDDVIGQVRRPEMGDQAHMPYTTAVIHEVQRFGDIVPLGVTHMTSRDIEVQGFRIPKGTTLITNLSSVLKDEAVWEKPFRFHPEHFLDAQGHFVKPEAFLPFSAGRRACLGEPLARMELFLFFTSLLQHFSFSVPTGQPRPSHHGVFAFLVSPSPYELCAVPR
Chain of Cytochrome P450 2C9 (Homo sapiens) (P11712 whole entry, looked up): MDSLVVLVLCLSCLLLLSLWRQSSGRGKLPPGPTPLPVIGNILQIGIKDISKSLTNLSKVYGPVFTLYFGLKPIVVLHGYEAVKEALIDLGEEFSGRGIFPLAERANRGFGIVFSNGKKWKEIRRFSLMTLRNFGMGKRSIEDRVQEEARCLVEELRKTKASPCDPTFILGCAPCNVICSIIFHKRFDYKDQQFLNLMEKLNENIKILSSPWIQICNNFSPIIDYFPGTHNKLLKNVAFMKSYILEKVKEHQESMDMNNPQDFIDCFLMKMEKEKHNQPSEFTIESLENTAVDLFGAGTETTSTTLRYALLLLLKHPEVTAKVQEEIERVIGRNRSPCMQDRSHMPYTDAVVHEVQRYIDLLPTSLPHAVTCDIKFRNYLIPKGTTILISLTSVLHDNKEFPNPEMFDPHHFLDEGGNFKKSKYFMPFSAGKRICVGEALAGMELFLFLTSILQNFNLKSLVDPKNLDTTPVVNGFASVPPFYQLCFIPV
Chain of Phenylethanolamine N-methyltransferase (Homo sapiens) (P11086 whole entry, looked up): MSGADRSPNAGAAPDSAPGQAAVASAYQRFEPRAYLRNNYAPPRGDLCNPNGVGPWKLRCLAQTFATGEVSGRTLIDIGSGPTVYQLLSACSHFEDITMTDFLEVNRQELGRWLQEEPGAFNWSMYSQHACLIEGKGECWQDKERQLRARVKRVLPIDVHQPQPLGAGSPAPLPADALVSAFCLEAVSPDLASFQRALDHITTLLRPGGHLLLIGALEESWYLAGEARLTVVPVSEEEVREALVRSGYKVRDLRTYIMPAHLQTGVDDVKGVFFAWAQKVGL
Chain of Catechol O-methyltransferase (Homo sapiens) (P21964 whole entry, looked up): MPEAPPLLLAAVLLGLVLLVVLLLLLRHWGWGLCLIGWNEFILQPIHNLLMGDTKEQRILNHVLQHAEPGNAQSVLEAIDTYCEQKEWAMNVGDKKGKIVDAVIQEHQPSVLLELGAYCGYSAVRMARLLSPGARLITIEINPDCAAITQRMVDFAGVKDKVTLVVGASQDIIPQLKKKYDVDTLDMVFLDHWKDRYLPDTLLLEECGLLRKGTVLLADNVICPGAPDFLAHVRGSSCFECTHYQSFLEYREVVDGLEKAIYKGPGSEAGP
Chain of Nicotinamide N-methyltransferase (Homo sapiens) (P40261 whole entry, looked up): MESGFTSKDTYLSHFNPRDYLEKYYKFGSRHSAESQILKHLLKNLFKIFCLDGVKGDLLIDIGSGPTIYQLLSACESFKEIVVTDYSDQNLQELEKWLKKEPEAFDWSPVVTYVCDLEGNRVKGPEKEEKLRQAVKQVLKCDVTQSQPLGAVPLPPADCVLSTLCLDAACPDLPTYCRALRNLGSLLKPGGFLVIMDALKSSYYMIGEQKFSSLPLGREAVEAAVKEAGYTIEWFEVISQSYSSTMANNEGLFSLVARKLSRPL

Take `c1ccc(C2(c3ccccc3)OC[C@@H]([C@H]3CCCCN3)O2)cc1`: in [1], the Potency was 849 nM (active). Also, the Potency entry (in test [2]; with SKOV3) was “inactive” throughout. The max response is 4.38% (inactive) with HaCat [3] and -9.58% (inactive) with KB-3-1.

For the compound `CN=C(NS(=O)(=O)c1ccc(Cl)cc1)N1C[C@H](c2ccccc2)C(c2ccc(Cl)cc2)=N1`, the Potency result (in [1]; in test [4]; in [2]; with CRL-7250; in the test on HeLa; in the test with SKOV3) was “inactive” each time. In the test on HaCat [3], the max response was -7.89% (inactive).

With `C=C1C(=O)O[C@@H]2[C@H]3C(=C)[C@@H](O)C[C@H]3C(=C)C[C@@H](O)[C@@H]12`, the Potency entry (in test [5]; in test [2]; in the test with HeLa; in the test with SKOV3) was “inactive” in each case. Also, in test [6], the Potency is 16300 nM (active). Further, the max response in the test with HaCat [3] was -4.6% (inactive); in the test with KB-3-1, 6.92% (inactive).

For `COC(=O)C12C(=O)C(C)(O)C(=O)C1(C)C(C)=CC1C3(C=O)CCC(OC(C)=O)C(C)(C)C3CCC12C` (centres undefined), the Potency entry (in [5]; in test [2]; with HeLa; in the test on SKOV3) was “inactive” each time. The max response in the test with HaCat [3] is -17.3% (inactive); in the test with KB-3-1 it was 6.36% (inactive).

Regarding `O=C(N[C@H]1CN2CCC1CC2)c1cc2cccc(Cl)c2s1`, the Potency in test [1] is 16900 nM (active). Also, the Potency result (in test [4]; in test [2]; in the test on SKOV3) was “inactive” in each case. For the same compound, the max response in the test on HaCat [3] is -4.19% (inactive); in the test on KB-3-1, 2.28% (inactive).

Consider `CCC1CN2CCC3(C(=O)Nc4cccc(O)c43)C2CC1/C(=C/OC)C(=O)OC` (centres undefined), for which the Potency result (in test [5]; in test [6]; in [2]; with HeLa; in the test on SKOV3) was “inactive” each time. Besides, in the test with HaCat [3], the outcome is “inactive”. In the test on KB-3-1, the max response was -16.6% (inactive). Further, the outcome in the test on HACAT [7] was “inactive [at 17.4 µM]”.

With `CC[C@@H]1C[C@H]2CC[C@H](O2)[C@H](C)C(=O)O[C@@H](C)C[C@@H]2CC[C@@H](O2)[C@@H](C)C(=O)O[C@H](C)C[C@H]2CC[C@H](O2)[C@H](C)C(=O)O[C@@H](C)C[C@@H]2CC[C@@H](O2)[C@@H](C)C(=O)O1`, the Potency in [5] was 1220 nM (active); in test [6], 21.6 nM (active); in [8], 24.2 nM (active); in the test on HaCat [3] it was 485 nM (active); in the test on KB-3-1 it was 96.8 nM (active); in the test with SKOV3, 562 nM (active). Further, the Potency entry in [2] is “inactive”.

As for `CC(=O)O[C@H]1C[C@@H](C)O[C@H]2O[C@@H]3CC4CC[C@@H]5C(CC[C@]6(C)[C@@H](C7=CC(=O)OC7)CC[C@]56O)[C@@]4(C=O)C[C@H]3O[C@]21O` (some centres undefined), the Potency in test [5] was 86.2 nM (active); in test [6], 48.3 nM (active); with HaCat [3] it was 172 nM (active); in the test on KB-3-1, 68.5 nM (active); in the test on SKOV3, 112 nM (active).

On to `CCC(C)C1NC(=O)C2CCCN2C(=O)C(CC(C)C(=O)O)OC(=O)CCNC(=O)C(C)N(C)C(=O)C(C(C)C)N(C)C1=O` (centres undefined) (cyclo([X5]PI[NMeV][NMeA][βAla]); configuration not given here), for which the Potency entry (in test [9]; in test [5]; in [6]; in test [8]; in [2]; with SKOV3) was “inactive” each time. Also, in the test with HaCat [3], the max response is 4.66% (inactive). Also, in the test with KB-3-1, the outcome was “inactive”.

With `CCC1CN2CCc3cc(OC)c(OC)cc3C2CC1CC1=NCCc2cc(O)c(OC)cc21` (centres undefined), the Potency result (in test [6]; with HeLa; in the test on SKOV3) was “inactive” in each case. Further, the activity in test [10] is -74.9%; in test [12], -6.53%; in [13], -6.3%. The activity change, negative = inhibition in [11] was -9.58% [at 29.8 µM]. In the test with HaCat [3], the outcome is “inactive”. Further, the max response in the test with KB-3-1 was -7.09% (inactive). The outcome in the test on HACAT [7] was “inactive [at 17.4 µM]”.
